NS1 function inh: qHTS Assay for Inhibitors of Influenza NS1 Protein Function; Potency, µM (doses to about 46.1 µM), for the others: top-dose activity, positive = more growth; 0.4% of 270,000 active; calls by dose curve; further: actives are rising curves; nearly all actives have a fitted effect of over 50% in size
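Growth recovery, yeast-based: influenza A NS1 expressed in S. cerevisiae causes slow growth, and suppressors are detected by OD600. The parent strain without NS1 is used as positive control.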
RE007 growth inh: qHTS Assay for Inhibitors of the HIV-1 protein Vpr | S. pombe RE007 Vpr strain, BacTiter-Glo ATP luminescence, 24 h | Potency, µM (doses to about 92.2 µM), for the others: top-dose activity change, negative = less growth, most hits filed as inhibitors | 0.21% of 360,000 active; active means well fitted falling curve with a large enough effect; inconclusive means small, poorly fitted or top-dose-only effect; inactive means no such curve, though single readings can be large or run the other way; further: on the % scale 0 is the no-effect control and ±100 the full control effect; nearly all actives have a fitted effect of over 50% in size
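Fission yeast RE007 carrying one integrated HIV-1 vpr copy, seeded at OD 0.01 in PMG+AL medium with 23 nL pinned compound. Grown 24 h at 30 degrees; viability read by BacTiter-Glo luminescence after 5 min.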
LmPK inh: qHTS Assay for Inhibitors of Leishmania Mexicana Pyruvate Kinase (LmPK). Potency, µM (top dose mostly 57.5 µM), inactives show top-dose activity change, negative = inhibition, hits mostly inhibitors. 0.37% of 290,000 active. Q27686. purified LmPK, Kinase-Glo ATP luminescence, 1 h; further: on the % scale 0 is the no-effect control and ±100 the full control effect
Target sequence (Q27686 whole entry, looked up): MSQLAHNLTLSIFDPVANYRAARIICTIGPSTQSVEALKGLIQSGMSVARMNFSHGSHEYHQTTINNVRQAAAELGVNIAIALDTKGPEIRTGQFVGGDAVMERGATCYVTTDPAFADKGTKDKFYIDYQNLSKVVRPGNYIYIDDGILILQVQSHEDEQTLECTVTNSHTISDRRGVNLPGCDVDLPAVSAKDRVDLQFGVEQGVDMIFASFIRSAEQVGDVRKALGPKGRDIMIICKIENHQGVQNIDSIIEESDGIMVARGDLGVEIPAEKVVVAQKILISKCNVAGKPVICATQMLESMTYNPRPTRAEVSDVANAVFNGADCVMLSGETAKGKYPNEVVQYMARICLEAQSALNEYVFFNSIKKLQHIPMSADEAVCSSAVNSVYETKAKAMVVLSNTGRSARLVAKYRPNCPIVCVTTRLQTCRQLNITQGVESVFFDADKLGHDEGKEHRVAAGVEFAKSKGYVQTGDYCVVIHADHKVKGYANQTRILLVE
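Kinase-Glo luminescence read after 1 h RT reaction of 0.1 nM LmPK with 0.5 mM PEP and 0.1 mM ADP. Activity scaled between uninhibited and enzyme-free controls.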
TbPYK inhibitor: qHTS of Trypanosoma Brucei Inhibitors | pyruvate kinase (Trypanosoma brucei), Q57TT1 | TbPYK enzyme, Kinase-Glo Plus ATP luminescence, 45 min | Potency, µM (doses to about 76.8 µM), inactives show top-dose activity, negative = inhibition, most hits filed as inhibitors | 0.12% of 410,000 active | AID 624173, 2012; further: on the % scale 0 is the no-effect control and ±100 the full control effect; nearly all actives have a fitted effect of over 50% in size
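Screened from lowest to highest concentration, compounds were pinned into TbPYK/substrate mixtures, and ADP (130 uM final) was added. Plates sat at room temperature for 45 min prior to Kinase-Glo Plus detection by luminescence.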
Starred values were filed as active, the others as inactive; ? = inconclusive; . = not tested or not shown; ! = not active in a repeat; [ ] = dose if it differs, or a comment. Rows were chosen to be rich in hits. Some 0.77% of all compounds tested hit in one or more screens of this group. Unless noted, the call rests on the fitted dose curve; in most records, active means well fitted curve in the direction sought with a large enough effect; inconclusive means small, poorly fitted or top-dose-only effect, or another doubt; inactive means no such curve, though single readings can be large; an effect the other way counts as inactive or inconclusive. Potency means the concentration at half of the fitted maximal effect.

SMILES	NS1 function inh	RE007 growth inh	LmPK inh	TbPYK inhibitor
Cc1ccccc1/C=C/C(=O)c1ccc([N+](=O)[O-])o1	.	8.9µM*	.	-8%
N#CCSc1ccc(-c2nc3ccccc3[nH]2)cn1	-6%	-29%	25µM*	0%
Oc1[nH]c2ccccc2c1N=NC(=S)N1CCOCC1	-62%	9%	22µM*	?
CCOC(=O)c1ccc(N/C=C/C(=O)c2ccc(OC)c(OC)c2)cc1	-5%	-13%	1%	4%
CCCCCCCCCCCCCCCC[n+]1cccc2ccccc21	-14%	11µM*	-7%	-23%
O=C1c2cccc3cccc(c23)C(=O)C1(O)O	.	4%	.	7.1µM*
COc1ccc(OC)c(NC(=O)CCN2CCN(c3ccccc3F)CC2)c1	-7%	21%	-4%	-1%
Cc1oc(-c2ccc(Cl)cc2)cc1-c1nn2c(-c3ccoc3C)nnc2s1	10µM*	?	3%	-6%
CCC(C)CCCCC(=O)N[C@@H](CCN)C(=O)N[C@H](C(=O)N[C@@H](CCN)C(=O)N[C@H]1CCNC(=O)C([C@@H](C)O)NC(=O)[C@@H](CCN)NC(=O)[C@H](CCN)NC(=O)[C@H](CC(C)C)NC(=O)[C@@H](CC(C)C)NC(=O)[C@H](CCN)NC1=O)[C@@H](C)O (stereo partly specified)	.	.	.	13%
COc1ccc(OC)c(NC(=O)CN(c2ccc(C)cc2)S(=O)(=O)c2c(C)n[nH]c2C)c1	15%	5%	2%	-8%
COc1cccc(OC)c1-c1cc(C(=O)NC2(C(=O)O)C3CC4CC(C3)CC2C4)nn1-c1ccnc2cc(Cl)ccc12 (stereo unspecified)	.	.	.	-9%
Cc1cccc(CN(CC(=O)N/N=C/c2ccco2)S(=O)(=O)c2ccc(Cl)cc2)c1	20%	12%	3%	-2%
CC(C)c1ccc(S(=O)(=O)/N=C2/C=C(Sc3ncn[nH]3)C(=O)c3ccccc32)cc1	-17%	?	?	14µM*
O=C(CSc1cccc2cccnc12)N1CCCC1	-35%	45µM*	-5%	?
Cc1cccc(-n2cc(-c3ccc([N+](=O)[O-])cc3)[nH]c2=S)c1	18%	2%	-7%	-19%
c1ccc2c(c1)nnn1c3ccccc3nc21	-103%	.	10µM*	.
Cc1ccc2c(c1)Cc1c(nc(-c3ccc(F)cc3)nc1SCC(=O)N1CCCCC1)O2	.	.	.	4%
N=C(N)[C@H](N=Nc1ccccc1)C(N)=O	-3%	.	.	.
COc1ccc(CNC(=O)c2ccc(Cn3c(=O)c4cccn4c4cccnc43)cc2)c(OC)c1	.	.	.	0%
CCOC(=O)c1c(S(=O)(=O)N2CCCC(C(=O)N3CCN(c4ccc(F)cc4)CC3)C2)c(C)n(C)c1C (stereo unspecified)	.	.	.	2%
COC(=O)c1ccccc1N/C=C/C(=O)c1ccc(Br)cc1	-2%	30%	-5%	-22%
Cc1ccc(C)c(-n2c(-c3ccncc3)n[nH]c2=S)c1	1%	3%	20µM*	?
CN[C@H](Cc1ccccc1)c1cccc(OC)c1O	0%	.	.	.
Cc1cccc(/C(N)=N/OC(=O)c2ccc(F)cc2)c1	-59%	?	4.5µM*	?
C/C(=N\NC(=O)Cc1cc(=O)[nH][nH]1)c1cccc([N+](=O)[O-])c1	27%	-9%	-1%	-12%
SMILES	NS1 function inh	RE007 growth inh	LmPK inh	TbPYK inhibitor
S=c1[nH]nc(CNc2ccc(Cl)cc2)n1Cc1ccccc1	11%	0%	?	?
CC(C)c1cccc(-c2csc(C(O)c3ccc(F)c(F)c3)n2)c1 (stereo unspecified)	.	40µM*	.	-3%
COc1ccc(N2CSC3=C(C#N)C(c4cc(OC)ccc4OC)CC(=O)N3C2)c(OC)c1 (stereo unspecified)	-36%	-11%	2%	7.9µM*
COc1ccc(NC2=CC(c3ccc(OC)c(OC)c3)N(c3ccc(OC)cc3)C2=O)cc1 (stereo unspecified)	8.9µM*	.	-1%	-16%
CN(C)c1ccc(C(=S)Nc2ccccc2)cc1	3%	-2%	-2%	9%
Cc1c2cccc(Sc3ccccc3)c2c2c3c(cccc13)[S+](c1ccccc1)C2 (stereo unspecified)	4%	.	.	.
CC1CCC(O)C/C1=C\C=C1/CCCC2(C)C1CCC2C(C)/C=C/C(C)C(C)C (stereo unspecified)	.	.	.	-8%
Cc1ccc(NC(=O)Cn2c(=O)c(C(F)(F)F)nc3ccccc32)c(C)c1	.	.	.	-1%

High-throughput results from PubChem.
